Screening data from PubChem BioAssay.
The list is not random: actives were taken first. Their share in the collection is about 1.5%.
HGIII-sPLA2 inh = Blocks human group III sPLA2 activity; Q9NZ20; QFRET BODIPY PC-A2 liposome hydrolysis, fluorescence; inhibition, % at 12.2 µM; hit rate 0.56% among 370,000;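 active means inhibition above mean plus 3 SD of compounds lying within the high and low control bounds, cut at about 19% in these data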;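 further: 0% = median of test compound wells and 100% = no enzyme DMSO wells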
Target sequence (Q9NZ20 whole entry, looked up): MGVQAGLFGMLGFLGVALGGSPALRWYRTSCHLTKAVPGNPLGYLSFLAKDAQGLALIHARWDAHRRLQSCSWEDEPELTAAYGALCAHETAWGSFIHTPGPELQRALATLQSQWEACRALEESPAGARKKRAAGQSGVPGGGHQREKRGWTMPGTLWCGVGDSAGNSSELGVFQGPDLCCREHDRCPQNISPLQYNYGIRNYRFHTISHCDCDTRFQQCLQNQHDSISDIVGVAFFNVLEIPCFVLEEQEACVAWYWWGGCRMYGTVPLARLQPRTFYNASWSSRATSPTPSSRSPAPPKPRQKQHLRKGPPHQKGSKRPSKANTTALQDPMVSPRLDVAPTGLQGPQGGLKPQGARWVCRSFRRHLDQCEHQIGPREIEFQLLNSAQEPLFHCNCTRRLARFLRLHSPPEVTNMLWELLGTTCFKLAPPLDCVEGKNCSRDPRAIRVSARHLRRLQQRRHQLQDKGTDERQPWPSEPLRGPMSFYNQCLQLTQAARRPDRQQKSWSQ
AI-2 QS mod = Vibrio harveyi AI-2 quorum sensing modulation | activity change, % at 7.5 µM | Vibrio harveyi JMH597 AI-2 luminescence/OD600 ratio, 9 h; stronger effect = lower value; strain lacks LuxN and CqsS sensors; 0 = neutral-control median | hit rate 0.4% among 300,000; in the data active means activity change below about -75%, passing the limit was not always enough; inconclusive means no clear call, values can overlap the other calls;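 further: luminescence divided by OD600 gain over 9 h not by final OD600 alone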
Rin1 Abl inh = human Rin1-Abl interaction inhibition; TR-FRET Rin1/Abl binding, biochemical; AID 588664; inhibition, % at 7.35 µM; P00519+Q13671; hit rate 0.4% among 360,000; in the data active means inhibition above about 5%, passing the limit was not always enough
ARNT TACC3 PPI = ARNT/TACC3 interaction disruption | Q9Y6A5 | AlphaScreen His-ARNT PAS-B/GST-TACC3 binding, luminescence; TACC3 fragment carries E629A point mutation | inhibition, % at 9.99 µM | hit rate 0.66% among 390,000;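 active means mean inhibition of replicates at least 50% and at least half of replicates each reaching 50%; inconclusive means half or more replicates reach 50% but mean below 50%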;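 further: 0% = complete ARNT plus TACC3 wells and 100% = ARNT alone without TACC3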
* marks the source's active call; other numbers are inactive results; ? = inconclusive; nt = no result shown; + = active, no number.

SMILES	HGIII-sPLA2 inh	AI-2 QS mod	Rin1 Abl inh	ARNT TACC3 PPI
Cc1ccc(NC(=O)OCc2cccs2)cc1	nt	-90*	nt	nt
O=C(COC(=O)c1ccc([N+](=O)[O-])o1)Nc1cccc(S(=O)(=O)N2CCOCC2)c1	7	20	-1	10
COc1cc2c(cc1OC)-c1cc(Nc3ccc(C(=O)O)cc3)nc(=O)n1CC2	0	12	2	46*
Cc1cc(NC(=O)CSc2nnc(C)o2)no1	3	38	3	47*
Cc1ccccc1C(=O)NNC(=S)Nc1cccc(C(F)(F)F)c1	24*	4	1	5
COc1cccc(S(=O)(=O)N[C@H]2CC[C@@H](CC(=O)NCc3ccc(Cl)cc3)O[C@H]2CO)c1	nt	nt	nt	36*
O=C1NCC2=C1C(c1ccccc1)Nc1ccccc1N2 (stereo not drawn)	-8	18	4	+
O=C(Nc1nnc(-c2ccco2)o1)c1cccc(Cl)c1	4	-134*	-7	11
CN(CC1CCCO1)S(=O)(=O)c1ccc(C(=O)Nc2nc(-c3ccccn3)cs2)cc1 (stereo not drawn)	nt	nt	-4	59*
CC(C)(C)c1cc(=O)n(-c2ccccc2)[nH]1	-2	nt	13*	24
O=C(O)c1ccc(N/N=C/c2ccc(-c3cccc(Cl)c3)o2)cc1	-59	-94*	0	-6
CCCCCCSc1cccc(-c2nc3ccc(Cl)cn3c2NCCCC)c1	6	nt	-1	nt
C[C@H](CO)N1C[C@H](C)[C@@H](CN(C)C(=O)Nc2ccc3c(c2)OCO3)Oc2ncc(-c3cncnc3)cc2C1=O	nt	nt	nt	-8
CN(CC1CCCO1)S(=O)(=O)c1ccc(C(=O)Nc2ccccc2F)cc1 (stereo not drawn)	3	38	2	21
CCCN(C)C[C@@H]1Oc2cc(-c3ccc(C#N)cc3)ccc2S(=O)(=O)N([C@@H](C)CO)C[C@@H]1C	nt	nt	nt	5
COc1cc(NCCCCC(C)N)c2nccc(C)c2c1 (stereo not drawn)	8	nt	-11	nt
C[C@H](CO)N1C[C@H](C)[C@H](CN(C)S(C)(=O)=O)Oc2cc(C#CCN(C)C)ccc2S1(=O)=O	nt	nt	nt	-4
Oc1[nH]c2ccc(Br)cc2c1N=NC(=S)N1CCOCC1	13	-47	-3	66*
O=c1ccc2[n+]([O-])c3ccc(O)cc3oc-2c1	-12	-418*	2	6
COc1ccc(/C=C/C(=O)NC(=S)NNC(=O)c2cnccn2)cc1	6	9	2	61*
O=C(O)c1ccc(N=Nc2c(O)ccc3ncccc23)cc1	-17	27	10	62*
Cc1cc(C(=O)OCC(=O)Nc2ccc(F)cc2)c(C)o1	4	-82*	0	nt
CNC(=O)C[C@@H]1CC[C@@H]2[C@H](COC[C@H](O)CN2Cc2ccc(Cl)c(Cl)c2)O1	nt	nt	nt	13
CCn1nc(C(=O)NNS(=O)(=O)c2ccc(C)cc2)c2ccccc2c1=O	-12	nt	3	68*
O=C(COc1ccccc1)Nc1ccc(S(=O)(=O)N2CCCC2)cc1	0	-95*	3	-1
SMILES	HGIII-sPLA2 inh	AI-2 QS mod	Rin1 Abl inh	ARNT TACC3 PPI
COc1ccc(C(=O)O/N=C(\N)Cc2ccc(Cl)cc2)cc1OC	-7	26	-1	-3
Cc1noc(C)c1NC(=O)Nc1ccc2c(c1)CC(=O)N([C@H](C)CO)C[C@H](C)[C@H](CN(C)S(=O)(=O)c1c(C)noc1C)O2	nt	nt	nt	-5
CCN(Cc1ccccc1)S(=O)(=O)c1ccc(C(=O)Nc2nnc(-c3ccccc3OC)o2)cc1	-3	-11	0	10
O=C(C[C@H]1CC[C@@H]2[C@H](COC[C@H](O)CN2C(=O)Nc2ccc(F)cc2)O1)NCCc1ccccc1	nt	nt	nt	7
Cc1ccc(C2(C)NC(=O)N(CC(=O)NNC(=O)c3ccoc3C)C2=O)cc1 (stereo not drawn)	-2	-41	-1	-2
CCOc1ccc2nc(/N=C/c3c(C)[nH]n(-c4ccccc4)c3=O)sc2c1	-1	8	1	27*
COc1ccc(NC(=O)N[C@H]2CC[C@@H](CCNC(=O)CCN3CCCCC3)O[C@H]2CO)cc1	nt	nt	nt	5
O=C(CN1CCOCC1)N1CCCCN2[C@@H](CO)[C@@H](c3ccc(/C=C/c4ccccc4)cc3)[C@@H]2C1	nt	nt	nt	0
CCOc1ccc2[nH]c3c(NCCOC)ncnc3c2c1	-4	11	0	4
S=C(N/N=C/c1ccc(Cl)cc1)N1CCOCC1	12	2	0	61*
C[C@H](CO)N1C[C@H](C)[C@@H](CN(C)C(=O)Nc2ccc(C(F)(F)F)cc2)OCCCC[C@H](C)Oc2ccc(NC(=O)NC3CCCCC3)cc2C1=O	nt	nt	nt	11
COc1ccc(O)c(/C=N/NS(=O)(=O)c2ccc(C)cc2)c1	-4	20	0	2
O=C(CCCn1cnc([N+](=O)[O-])n1)Nc1cc(Cl)ccc1O	-14	15	2	-5
Oc1[nH]c2ccccc2c1N=NC(=S)N1CCOCC1	nt	-3	-4	66*
CN(C)c1ccc(N=Nc2nc3ccccc3n2C)cc1	32*	40	-20	1
C[C@H]1CN([C@@H](C)CO)S(=O)(=O)c2ccc(-c3ccccc3)cc2O[C@H]1CN(C)C	nt	nt	nt	4
CCOC(=O)C1=C(C)N=c2s/c(=C/c3cccc([N+](=O)[O-])c3O)c(=O)n2C1c1cc(OC)c(OC)c(OC)c1 (stereo not drawn)	1	2	-4	74*
COc1cc(-c2nnc(NC(=O)CS(=O)(=O)c3ccc(F)cc3)o2)cc(OC)c1OC	-1	19	2	54*
Cc1ccc(-c2[nH]ncc2/C=N/n2c(COc3ccccc3)nc3ccccc3c2=O)cc1	-8	34	0	-12
COc1cc(N/N=C/c2ccccc2O)ncn1	1	9	-3	63*
Cc1noc(NS(=O)(=O)c2ccc(NC(=O)CSc3nnc4c(n3)[nH]c3ccccc34)cc2)c1C	-4	38	2	71*
CCn1cc(C2C3=C(CC(C)(C)CC3=O)N(c3ccccc3)C3=C2C(=O)CC(C)(C)C3)c(C)n1	5	5	-3	-9
O=C(Nc1ccc(F)cc1)c1nc[nH]c1C(=O)O	2	23	1	54*
COC(=O)CSc1nc(COc2ccccc2)nc2ccccc12	4	14	1	-9
CCC(=O)NC(c1ccc(OC)cc1)c1cc(Cl)c2cccnc2c1O (stereo not drawn)	9	64	6	0
SMILES	HGIII-sPLA2 inh	AI-2 QS mod	Rin1 Abl inh	ARNT TACC3 PPI
O=C(N/N=C/c1c[nH]c2ccccc12)c1[nH]c2ccc(Br)cc2c1-c1ccccc1	22*	10	1	12
O=C(Nc1nc(-c2cccs2)cs1)c1ccco1	1	7	4	-1
Cc1cc(=O)[nH]c2c(N=Nc3ccc(O)cc3)c(N)nn12	-4	-1	-9	47*
COc1ccc(CN2CCC(C(=O)Nc3ccc(Oc4cccnc4)cc3)CC2)cc1	2	17	8.2*	-10
Cc1ccccc1NC(=O)c1ccc([N+](=O)[O-])o1	2	?	3	3
CO[C@H]1CN(C)C(=O)c2ccc(NC(C)=O)cc2OC[C@H](C)N(C(=O)CN2CCOCC2)C[C@@H]1C	nt	nt	nt	-10
C[C@@H]1CCCCO[C@H](CN(C)Cc2ccc3c(c2)OCO3)[C@H](C)CN([C@@H](C)CO)C(=O)c2cc(NC(=O)Nc3ccc(C(F)(F)F)cc3)ccc2O1	nt	nt	nt	21
Cc1ccc(NC(=O)CN2C(=O)NC3(CCc4ccccc43)C2=O)cc1Cl (stereo not drawn)	-22	-90*	-3	-2
